Assay results taken from PubChem BioAssay.
For some of these results: Measured potencies and affinities stand elsewhere. Active and inactive are the calls of the source. Unless noted, the rule behind the calls is not given here.

Key:
[1] = antimalarial activity against Dd2 strain (AID 2302;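 active = growth inhibition above 50% at the single 2 µM test dose, taken to imply half-maximal potency below 2 µM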;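 note: 0% = DMSO untreated growth and 100% = chloroquine plus artemisinin killed control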); details: P. falciparum Dd2 in RBCs, LDH growth readout, 72 h; at 2 µM; stronger effect = higher value
[2] = human hepatoma cell viability loss – ATP luminescence, cytotoxicity control for P. falciparum antimalarial project, primary screen (AID 2303;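 active = inhibition above 50%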;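 note: 0% = DMSO wells and 100% = digitonin-killed cells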); details: HepG2 viability, 24-48 h, at 10 µM, stronger effect = higher value
[3] = target: L-lactate dehydrogenase (Plasmodium falciparum (isolate CDC / Honduras)) (UniProt Q27743); assay: PfLDH activity inhibition – cell lysate, 3D7 strain, counter-screen for P. falciparum growth inhibition project (AID 2304);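 note: 0% = vehicle and 100% = reference inhibitor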; details: P. falciparum 3D7 crude extract, LDH APAD/NBT absorbance; at 2 µM; stronger effect = higher value
[4] = inhibition of 3D7 malaria parasite growth – strain 3D7 (AID 2306);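 note: 0% = DMSO wells and 100% = chloroquine plus artemisinin control wells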; details: P. falciparum 3D7 erythrocytic growth, LDH absorbance, 72 h; at 2 µM; stronger effect = higher value
[5] = target: Calcium-dependent protein kinase 1 (Plasmodium falciparum (isolate 3D7)) (UniProt P62344); assay: PfCDPK1 kinase inhibitors, biochemical, TCAMS library (AID 1159585; cut-off not given, nearly all actives have IC50 up to about 0.98 µM;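 note: inhibitors leave more ATP so luminescence rises with inhibition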); details: recombinant PfCDPK1, Kinase-Glo ATP depletion luminescence
[6] = target: Plasmodium falciparum protein kinase 6 (PK6, PF3D7_1337100) (UniProt Q8IDW1); assay: PfPK6 kinase inhibitors, biochemical, TCAMS library (AID 1159586); details: recombinant PfPK6, Kinase-Glo ATP depletion luminescence
[7] = target: Protein kinase 7 (PK7), Plasmodium falciparum 3D7 (PF3D7_0213400) (UniProt Q7YTF7); assay: inhibition of Plasmodium PK7 catalytic activity – biochemical, TCAMS antimalarial set, Kinase-Glo luminescence (AID 1159587); details: recombinant PfPK7, Kinase-Glo ATP depletion luminescence
[8] = target: Calcium-dependent protein kinase 4 (Plasmodium falciparum (isolate 3D7)) (UniProt Q8IBS5); assay: PfCDPK4 kinase inhibitors, biochemical, TCAMS library (AID 1159588; cut-off not given, nearly all actives have IC50 up to about 0.91 µM); details: recombinant PfCDPK4, Kinase-Glo ATP depletion luminescence
Sequence of Calcium-dependent protein kinase 4 (Plasmodium falciparum (isolate 3D7)) (Q8IBS5 whole entry, looked up): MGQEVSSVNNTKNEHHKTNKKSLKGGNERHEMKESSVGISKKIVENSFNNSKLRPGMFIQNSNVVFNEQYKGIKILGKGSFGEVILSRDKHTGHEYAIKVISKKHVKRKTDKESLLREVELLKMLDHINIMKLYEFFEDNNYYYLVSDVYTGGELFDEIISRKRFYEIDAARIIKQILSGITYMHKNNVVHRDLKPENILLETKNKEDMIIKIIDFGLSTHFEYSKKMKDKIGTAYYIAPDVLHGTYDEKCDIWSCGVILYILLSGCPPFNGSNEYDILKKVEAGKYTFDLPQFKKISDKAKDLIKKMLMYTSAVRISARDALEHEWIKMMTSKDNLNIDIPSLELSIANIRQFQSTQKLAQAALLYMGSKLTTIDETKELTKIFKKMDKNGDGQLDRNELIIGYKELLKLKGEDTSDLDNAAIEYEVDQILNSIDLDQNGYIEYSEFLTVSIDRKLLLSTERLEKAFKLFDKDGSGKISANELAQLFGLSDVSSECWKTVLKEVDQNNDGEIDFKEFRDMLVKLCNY

Sequence of L-lactate dehydrogenase (Plasmodium falciparum (isolate CDC / Honduras)) (Q27743 whole entry, looked up): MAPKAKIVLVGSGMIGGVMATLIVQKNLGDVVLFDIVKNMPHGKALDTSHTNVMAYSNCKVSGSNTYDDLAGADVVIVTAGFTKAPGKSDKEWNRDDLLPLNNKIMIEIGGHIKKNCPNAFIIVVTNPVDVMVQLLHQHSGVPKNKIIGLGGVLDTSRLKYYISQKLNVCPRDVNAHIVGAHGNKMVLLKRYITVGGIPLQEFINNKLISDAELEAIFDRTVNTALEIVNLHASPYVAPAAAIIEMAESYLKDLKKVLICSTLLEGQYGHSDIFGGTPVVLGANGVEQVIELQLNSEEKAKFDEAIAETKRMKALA
Sequence of Plasmodium falciparum protein kinase 6 (PK6, PF3D7_1337100) (Q8IDW1 1-305): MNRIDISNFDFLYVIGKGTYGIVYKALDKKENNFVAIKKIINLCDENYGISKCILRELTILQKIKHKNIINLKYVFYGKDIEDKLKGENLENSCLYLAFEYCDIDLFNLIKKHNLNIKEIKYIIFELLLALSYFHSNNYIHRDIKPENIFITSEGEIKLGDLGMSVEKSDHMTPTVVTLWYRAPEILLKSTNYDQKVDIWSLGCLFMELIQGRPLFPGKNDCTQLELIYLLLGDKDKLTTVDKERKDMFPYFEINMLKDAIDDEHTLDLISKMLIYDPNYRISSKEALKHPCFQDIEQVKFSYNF
Sequence of Protein kinase 7 (PK7), Plasmodium falciparum 3D7 (PF3D7_0213400) (Q7YTF7 1-343): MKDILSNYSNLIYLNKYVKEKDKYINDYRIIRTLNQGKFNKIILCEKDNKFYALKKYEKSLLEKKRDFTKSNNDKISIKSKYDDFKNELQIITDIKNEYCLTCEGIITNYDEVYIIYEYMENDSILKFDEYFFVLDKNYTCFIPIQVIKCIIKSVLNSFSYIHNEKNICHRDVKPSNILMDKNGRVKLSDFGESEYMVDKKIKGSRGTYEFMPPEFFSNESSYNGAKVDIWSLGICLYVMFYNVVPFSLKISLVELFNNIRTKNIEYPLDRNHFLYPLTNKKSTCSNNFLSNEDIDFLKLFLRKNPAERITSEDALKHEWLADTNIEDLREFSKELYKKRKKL
Sequence of Calcium-dependent protein kinase 1 (Plasmodium falciparum (isolate 3D7)) (P62344 whole entry, looked up): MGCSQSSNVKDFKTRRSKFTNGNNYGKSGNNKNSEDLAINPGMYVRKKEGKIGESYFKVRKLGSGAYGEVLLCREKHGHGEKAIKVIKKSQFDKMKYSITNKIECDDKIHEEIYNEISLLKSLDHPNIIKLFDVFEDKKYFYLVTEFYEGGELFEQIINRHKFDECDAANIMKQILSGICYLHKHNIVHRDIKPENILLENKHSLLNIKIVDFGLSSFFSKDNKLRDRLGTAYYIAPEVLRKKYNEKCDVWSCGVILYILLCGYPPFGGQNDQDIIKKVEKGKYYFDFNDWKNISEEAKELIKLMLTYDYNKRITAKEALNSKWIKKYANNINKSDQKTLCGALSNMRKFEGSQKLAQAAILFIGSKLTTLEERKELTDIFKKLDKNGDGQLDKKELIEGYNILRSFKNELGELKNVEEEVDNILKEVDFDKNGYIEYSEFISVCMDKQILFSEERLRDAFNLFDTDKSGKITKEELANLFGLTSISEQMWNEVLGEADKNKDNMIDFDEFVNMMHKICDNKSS

CCNc1cc(-c2cccc(OC)c2)nc(Nc2ccc(F)cc2)n1
inactive: growth inhibition [1] 23% | inhibition [2] 11% | inhibition [3] 3% | outcome [5] | outcome [6] | outcome [7] | outcome [8]
active: growth inhibition [4] 87%

Cc1c2ccc(N(C)c3ccnc(Nc4ccc5c(c4)nc(NC(C)C)n5C)n3)cc2nn1C
active: growth inhibition [1] 100% | growth inhibition [4] 100%
inactive: inhibition [2] 2% | inhibition [3] -4% | outcome [5] | outcome [6] | outcome [7] | outcome [8]

NC(N)=NC(=O)Nc1cc(Cl)c(Cl)c(C(F)(F)F)c1
inactive: inhibition [2] 6% | inhibition [3] -5% | outcome [5] | outcome [6] | outcome [7] | outcome [8]
active: growth inhibition [1] 99% | growth inhibition [4] 100%

O=C(CCC1CCCCC1=O)c1ccccc1 (stereo not drawn)
inactive: growth inhibition [1] 3% | inhibition [2] 0% | inhibition [3] -4% | outcome [5] | outcome [6] | outcome [7] | outcome [8]
active: growth inhibition [4] 91%

COc1cc2ccccc2c(CON2C(N)=NC(N)=NC2(C)C)c1OC
inactive: growth inhibition [1] 10% | inhibition [2] 2% | inhibition [3] 1% | outcome [5] | outcome [6] | outcome [7] | outcome [8]
active: growth inhibition [4] 96%

CCCNCc1ccc(-c2ccc(CN(CCOC)C(=O)CCCOCc3ccccc3)cc2)nc1
active: growth inhibition [4] 93%
inactive: growth inhibition [1] 13% | inhibition [2] -2% | inhibition [3] 2% | outcome [5] | outcome [6] | outcome [7] | outcome [8]

CCOc1ccccc1CNc1nccc(NCCc2cn(C)c3ccccc23)n1
inactive: inhibition [2] 27% | inhibition [3] -4% | outcome [5] | outcome [6] | outcome [7] | outcome [8]
active: growth inhibition [1] 62% | growth inhibition [4] 98%

COc1cccc(OC)c1CN1CCC(N(C)CCCCCCCCN2CCC(OC(=O)Nc3ccccc3-c3ccccc3)CC2)CC1
active: growth inhibition [1] 100% | inhibition [2] 100% | growth inhibition [4] 99%
inactive: inhibition [3] 1% | outcome [5] | outcome [6] | outcome [7] | outcome [8]

CC(=O)c1c(Cc2cccc(C(F)(F)F)c2)c[nH]c1C
active: growth inhibition [1] 92% | growth inhibition [4] 94%
inactive: inhibition [2] 6% | inhibition [3] 7% | outcome [5] | outcome [6] | outcome [7] | outcome [8]

O=C(CCc1cnc[nH]1)Nc1ccc(-c2cccc(-c3nc4ccccc4[nH]3)c2)cc1
active: growth inhibition [4] 101%
inactive: growth inhibition [1] 42% | inhibition [2] 12% | inhibition [3] 4% | outcome [5] | outcome [6] | outcome [7] | outcome [8]

O=C1C2C(C(=O)N1c1ccccc1)[C@H]1S[C@@H]2c2c1ccc1ccccc21 (stereo partly drawn)
active: growth inhibition [4] 96%
inactive: growth inhibition [1] 7% | inhibition [2] -5% | inhibition [3] -1% | outcome [5] | outcome [6] | outcome [7] | outcome [8]

COc1ccccc1COc1c(C)nc(N)nc1N
inactive: growth inhibition [1] 1% | inhibition [2] 32% | inhibition [3] -1% | outcome [5] | outcome [6] | outcome [7] | outcome [8]
active: growth inhibition [4] 98%

COc1ccc2nccc(NCC3(O)CCC(NCc4ccc5c(n4)NC(=O)CS5)CC3)c2n1 (stereo not drawn)
active: growth inhibition [4] 100%
inactive: growth inhibition [1] 23% | inhibition [2] 16% | inhibition [3] 3% | outcome [5] | outcome [6] | outcome [7] | outcome [8]

N=c1n(Cc2ccc(Cl)cc2)c2ccccc2n1CC(O)c1ccc(Cl)c(Cl)c1 (stereo not drawn)
inactive: inhibition [3] 4% | outcome [5] | outcome [6] | outcome [7] | outcome [8]
active: growth inhibition [1] 99% | inhibition [2] 58% | growth inhibition [4] 98%

CCOC(=O)c1c[nH]c2c(sc3cc(OC)ccc32)c1=O
active: growth inhibition [1] 93% | growth inhibition [4] 96%
inactive: inhibition [2] -6% | inhibition [3] 3% | outcome [5] | outcome [6] | outcome [7] | outcome [8]

O=C(CCc1cnc[nH]1)Nc1cccc(-c2cccc(-c3nc4ccc(C(F)(F)F)cc4[nH]3)c2)c1
inactive: inhibition [2] 17% | inhibition [3] 7% | outcome [5] | outcome [6] | outcome [7] | outcome [8]
active: growth inhibition [1] 99% | growth inhibition [4] 101%

CC(Oc1ccc(Cl)cc1)C(=O)NCCC1CCN(CCCCCNC(=O)/C=C/c2ccc(Cl)c(Cl)c2)CC1 (stereo not drawn)
active: growth inhibition [4] 89%
inactive: growth inhibition [1] 20% | inhibition [2] 48% | inhibition [3] -5% | outcome [5] | outcome [6] | outcome [7] | outcome [8]

COc1ccc(-c2ccc(NC(=O)c3ccc(Cl)cc3)cc2)cc1CN1CCN(C)CC1
active: growth inhibition [4] 86%
inactive: growth inhibition [1] 23% | inhibition [2] 36% | inhibition [3] 7% | outcome [5] | outcome [6] | outcome [7] | outcome [8]

Cc1ccccc1C1CCN(c2ccc(NC(=O)c3ccc(Cl)nc3)cc2)CC1
active: growth inhibition [1] 82% | growth inhibition [4] 92%
inactive: inhibition [2] 43% | inhibition [3] -2% | outcome [5] | outcome [6] | outcome [7] | outcome [8]

Cc1cc(=O)[nH]c(/N=C(/N)NOCc2ccccc2)n1
inactive: growth inhibition [1] 1% | inhibition [2] 0% | inhibition [3] 0% | outcome [5] | outcome [6] | outcome [7] | outcome [8]
active: growth inhibition [4] 101%

CN(C)Cc1ccc(-c2cccc(NC(=O)c3cccc(Cl)c3)c2)cc1
active: growth inhibition [4] 96%
inactive: growth inhibition [1] 12% | inhibition [2] 18% | inhibition [3] -6% | outcome [5] | outcome [6] | outcome [7] | outcome [8]

Cc1ccc(-n2c(Sc3ncnc4sccc34)nnc2N2CCCC2)cc1
inactive: inhibition [2] 0% | inhibition [3] -3% | outcome [5] | outcome [6] | outcome [7] | outcome [8]
active: growth inhibition [1] 100% | growth inhibition [4] 99%

N#Cc1ccc(NC(=O)Nc2ccc3c(c2)CCN(C2CCC2)CC3)cc1
inactive: growth inhibition [1] 11% | inhibition [2] 6% | inhibition [3] -8% | outcome [5] | outcome [6] | outcome [7] | outcome [8]
active: growth inhibition [4] 96%

FC(F)(F)c1ccc2nc(-c3ccc(-c4cccc(CNCC5CCCO5)c4)s3)[nH]c2c1 (stereo not drawn)
active: growth inhibition [1] 99% | growth inhibition [4] 99%
inactive: inhibition [2] 37% | inhibition [3] -7% | outcome [5] | outcome [6] | outcome [7] | outcome [8]

CCc1ccc(CN2CCC(CNC(=O)c3cc(-c4cccc(F)c4)cs3)C2)cc1 (stereo not drawn)
inactive: growth inhibition [1] 4% | inhibition [2] 23% | inhibition [3] 2% | outcome [5] | outcome [6] | outcome [7] | outcome [8]
active: growth inhibition [4] 84%

CN(C)c1ccc(-c2csc(C(=O)NCC3CCN(Cc4cccc(C(F)(F)F)c4)C3)c2)cc1 (stereo not drawn)
inactive: inhibition [2] 15% | inhibition [3] -2% | outcome [5] | outcome [6] | outcome [7] | outcome [8]
active: growth inhibition [1] 58% | growth inhibition [4] 97%

O=C(Nc1ccc(N2CCN(Cc3ccccc3Cl)CC2)cc1)c1ccc([N+](=O)[O-])o1
active: growth inhibition [1] 67% | inhibition [2] 100% | growth inhibition [4] 91%
inactive: inhibition [3] -4% | outcome [5] | outcome [6] | outcome [7] | outcome [8]

O=C(/C=C/c1ccc(Cl)c(Cl)c1)N1CCC(CN2CCC(c3c[nH]c4ccncc34)CC2)CC1
inactive: inhibition [2] 44% | inhibition [3] 0% | outcome [5] | outcome [6] | outcome [7] | outcome [8]
active: growth inhibition [1] 72% | growth inhibition [4] 101%

CC12CCC(=O)N1C(C(=O)Nc1cccc(C(=O)Nc3cccc(C(F)(F)F)c3)c1)CS2 (stereo not drawn)
inactive: inhibition [2] 6% | inhibition [3] -3% | outcome [5] | outcome [6] | outcome [7] | outcome [8]
active: growth inhibition [1] 89% | growth inhibition [4] 92%

Cc1cc(C(=O)CN2C(=O)NC3(CCCc4ccccc43)C2=O)c(C)n1Cc1ccc(F)cc1 (stereo not drawn)
inactive: inhibition [2] 4% | inhibition [3] 2% | outcome [5] | outcome [6] | outcome [7] | outcome [8]
active: growth inhibition [1] 53% | growth inhibition [4] 92%

CCOC(=O)c1c(CN2CCCC2)n(-c2ccccc2)c2cc(Br)c(O)cc12
inactive: inhibition [2] -2% | inhibition [3] -2% | outcome [5] | outcome [6] | outcome [7] | outcome [8]
active: growth inhibition [1] 53% | growth inhibition [4] 83%

Fc1ccc2nc(-c3cccc(-c4ccc(CN5CCC(CCN6CCCCC6)CC5)cc4)c3)[nH]c2c1
inactive: inhibition [3] -2% | outcome [5] | outcome [6] | outcome [7] | outcome [8]
active: growth inhibition [1] 100% | inhibition [2] 91% | growth inhibition [4] 101%

Cn1nccc1C(=O)NCCNCc1ccc(-c2cccc(-c3nc4ccc(F)cc4[nH]3)c2)cc1
inactive: inhibition [2] 37% | inhibition [3] -7% | outcome [5] | outcome [6] | outcome [7] | outcome [8]
active: growth inhibition [1] 98% | growth inhibition [4] 102%

Cc1cccc(CC2CC(=O)N(c3ccc([N+](=O)[O-])cc3)C2=O)c1 (stereo not drawn)
inactive: growth inhibition [1] 1% | inhibition [2] 11% | inhibition [3] 2% | outcome [5] | outcome [6] | outcome [7] | outcome [8]
active: growth inhibition [4] 95%

COc1ccc(Nc2nc(NCc3ccc(-n4ccnc4)cc3)cc(-c3ccc(OC)cc3)n2)cc1
active: growth inhibition [4] 96%
inactive: growth inhibition [1] 25% | inhibition [2] 8% | inhibition [3] -2% | outcome [5] | outcome [6] | outcome [7] | outcome [8]

O=C(Nc1cccc(-c2nc3ccccc3s2)c1)c1ccccc1[N+](=O)[O-]
inactive: growth inhibition [1] 9% | inhibition [2] 0% | inhibition [3] 0% | outcome [5] | outcome [6] | outcome [7] | outcome [8]
active: growth inhibition [4] 85%

O=C(Nc1cccc(-c2cccc(-c3nc4ccc(C(F)(F)F)cc4[nH]3)c2)c1)c1cccnc1
inactive: inhibition [3] -6% | outcome [5] | outcome [6] | outcome [7] | outcome [8]
active: growth inhibition [1] 70% | inhibition [2] 57% | growth inhibition [4] 100%

CCOc1ccc2c(c1)OC(c1ccccc1)(C(F)(F)F)NC2=O (stereo not drawn)
inactive: inhibition [2] -7% | inhibition [3] -2% | outcome [5] | outcome [6] | outcome [7] | outcome [8]
active: growth inhibition [1] 98% | growth inhibition [4] 100%

CN(C)CC1CCCN1Cc1ccccc1-c1cnn(C)c(=O)c1Oc1ccc(F)cc1 (stereo not drawn)
active: growth inhibition [4] 91%
inactive: growth inhibition [1] 19% | inhibition [2] 29% | inhibition [3] 2% | outcome [5] | outcome [6] | outcome [7] | outcome [8]

Cc1cc(N[C@@H](Cc2ccccc2)C(=O)Nc2ccccc2)nc(NCCc2cccnc2)n1
active: growth inhibition [1] 57% | growth inhibition [4] 95%
inactive: inhibition [2] 32% | inhibition [3] -3% | outcome [5] | outcome [6] | outcome [7] | outcome [8]

COc1ccc(-c2ccc(NC(=O)c3cccc(C#N)c3)cc2)cc1CN1CCN(C)CC1
inactive: inhibition [2] 26% | inhibition [3] 8% | outcome [5] | outcome [6] | outcome [7] | outcome [8]
active: growth inhibition [1] 59% | growth inhibition [4] 100%
